{"source": "PubChem BioAssay (EPA / NIEHS)", "note": "Active and inactive are the calls of the source. The calls were made as follows: active = hit-call score of the fitted dose curve at least 0.9, where 1 is the maximum; inactive = score below 0.9.", "data": [{"target": "Signal transducer and activator of transcription 3 (Homo sapiens) (UniProt P40763)", "sequence (P40763 whole entry, looked up)": "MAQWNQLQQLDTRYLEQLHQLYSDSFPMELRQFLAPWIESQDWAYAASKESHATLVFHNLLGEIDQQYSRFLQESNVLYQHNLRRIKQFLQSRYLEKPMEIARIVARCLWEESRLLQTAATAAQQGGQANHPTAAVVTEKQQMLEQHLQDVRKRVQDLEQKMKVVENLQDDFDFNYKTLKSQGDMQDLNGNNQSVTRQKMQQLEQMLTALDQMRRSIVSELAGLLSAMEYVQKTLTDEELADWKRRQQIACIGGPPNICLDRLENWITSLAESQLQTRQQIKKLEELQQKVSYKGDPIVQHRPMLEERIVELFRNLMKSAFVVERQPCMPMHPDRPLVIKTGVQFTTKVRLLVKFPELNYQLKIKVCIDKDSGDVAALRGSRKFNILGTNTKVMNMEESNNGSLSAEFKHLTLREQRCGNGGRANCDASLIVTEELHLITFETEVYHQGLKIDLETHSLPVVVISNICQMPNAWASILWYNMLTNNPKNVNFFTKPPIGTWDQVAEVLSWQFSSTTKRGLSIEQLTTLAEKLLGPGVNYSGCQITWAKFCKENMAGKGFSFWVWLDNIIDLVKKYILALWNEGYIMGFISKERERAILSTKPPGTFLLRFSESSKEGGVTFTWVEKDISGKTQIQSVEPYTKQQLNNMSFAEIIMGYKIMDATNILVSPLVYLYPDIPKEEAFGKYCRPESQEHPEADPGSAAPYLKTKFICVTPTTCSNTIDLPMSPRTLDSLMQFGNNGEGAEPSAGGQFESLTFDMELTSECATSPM", "experiment": "ATG_STAT3_CIS: Attagene CIS-FACTORIAL HepG2 Assay for human Signal Transducer and Activator of Transcription 3 (STAT3) (AID 2282963)", "details": "HepG2, Attagene cis-factorial STAT3 reporter transcription; actives raise or lower the signal", "in_short": "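HepG2 cells transiently transfected with multiple cis-element-driven reporter units report endogenous transcription factor activity. After 24 h compound exposure, reporter mRNA is measured by RT-PCR, 6-FAM labelling, HpaI digestion and capillary electrophoresis. Fitted bidirectionally versus DMSO.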", "values": [{"compound": "COc1cc(-c2ccc(N)c(OC)c2)ccc1N", "outcome": "inactive"}, {"compound": "CCSC(C)CC1CC(=O)C(C(CC)=NOC/C=C/Cl)=C(O)C1", "note": "(centres undefined)", "outcome": "inactive"}, {"compound": "CC(=O)C=C(C)C", "outcome": "inactive"}, {"compound": "CCC(=O)c1ccccc1", "outcome": "inactive"}, {"compound": "CN(C)N=O", "outcome": "inactive"}, {"compound": "CCc1ccccc1N", "outcome": "inactive"}, {"compound": "BrCCBr", "outcome": "inactive"}, {"compound": "C[C@]12CC[C@H](O)CC1=CC[C@@H]1[C@@H]2CC[C@]2(C)C(=O)CC[C@@H]12", "outcome": "inactive"}, {"compound": "Nc1cccc2ccccc12", "outcome": "inactive"}, {"compound": "O=Cc1cccc(Oc2ccccc2)c1", "outcome": "inactive"}, {"compound": "O=CC=O", "outcome": "inactive"}, {"compound": "CCC[CH2][Sn]([CH2]CCC)([CH2]CCC)[O]C(=O)c1ccccc1", "outcome": "inactive"}, {"compound": "O=[N+]([O-])c1ccc2c3c(cccc13)CC2", "outcome": "inactive"}, {"compound": "C[C@H]1O[C@@H](O[C@H]2[C@@H](O)C[C@H](O[C@H]3[C@@H](O)C[C@H](O[C@H]4CC[C@@]5(C)[C@H](CC[C@@H]6[C@@H]5CC[C@]5(C)[C@@H](C7=CC(=O)OC7)CC[C@]65O)C4)O[C@@H]3C)O[C@@H]2C)C[C@H](O)[C@@H]1O", "AC50": "0.196 µM (active)"}, {"compound": "O=C/C=C/c1ccccc1", "outcome": "inactive"}, {"compound": "Clc1ccc(C2(Cn3cncn3)CC(Br)CO2)c(Cl)c1", "note": "(centres undefined)", "outcome": "inactive"}, {"compound": "Clc1ccc(COC(Cn2ccnc2)c2ccc(Cl)cc2Cl)cc1", "note": "(centres undefined)", "outcome": "inactive"}, {"compound": "CCCCCCCCC(=O)NCc1ccc(O)c(OC)c1", "outcome": "inactive"}, {"compound": "Nc1ccc(-c2ccc(N)c(Cl)c2)cc1Cl", "outcome": "inactive"}, {"compound": "CCC1(c2ccc(N)cc2)CCC(=O)NC1=O", "note": "(centres undefined)", "outcome": "inactive"}, {"compound": "Oc1ccc(-c2ccccc2)cc1", "outcome": "inactive"}, {"compound": "CCCCCCCCCl", "outcome": "inactive"}, {"compound": "CC(=O)[O][Hg][c]1ccccc1", "outcome": "inactive"}, {"compound": "O=C(O)C(Cl)(Cl)Cl", "outcome": "inactive"}, {"compound": "CC(C)(c1ccccc1)c1ccc(O)c(C(C)(C)c2ccccc2)c1", "outcome": "inactive"}, {"compound": "COC[C@H](C)N(C(=O)CCl)c1c(C)csc1C", "outcome": "inactive"}, {"compound": "CC(=[OH+])/C=C(/C)[O-].CC(=[OH+])/C=C(/C)[O-].CC(=[OH+])/C=C(/C)[O-].[Fe]", "outcome": "inactive"}, {"compound": "CCCCCCCCc1ccc(O)cc1", "outcome": "inactive"}, {"compound": "C[C@H]1CCCC(=O)CCC/C=C/c2cc(O)cc(O)c2C(=O)O1", "outcome": "inactive"}, {"compound": "O=C(O)C(F)(F)C(F)(F)C(F)(F)C(F)(F)C(F)(F)C(F)(F)C(F)(F)C(F)(F)C(F)(F)C(F)(F)F", "outcome": "inactive"}, {"compound": "Cc1ccc2ccccc2c1C", "outcome": "inactive"}, {"compound": "O=S(=O)(c1ccc(Cl)cc1)c1ccc(Cl)cc1", "outcome": "inactive"}, {"compound": "CC(C)(C)c1cc(O)ccc1O", "outcome": "inactive"}, {"compound": "COC(=O)Cc1ccccc1", "outcome": "inactive"}, {"compound": "COC(=O)c1sccc1S(=O)(=O)NC(=O)Nc1nc(C)nc(OC)n1", "outcome": "inactive"}, {"compound": "O=C(O)C(F)(F)C(F)(F)C(F)(F)C(F)(F)C(F)(F)C(F)(F)F", "outcome": "inactive"}, {"compound": "N#CCCO", "outcome": "inactive"}, {"compound": "C[C@]12CCC(=O)C[C@@H]1CC[C@@H]1[C@@H]2CC[C@]2(C)[C@@H](O)CC[C@@H]12", "outcome": "inactive"}, {"compound": "CCc1ccccc1C", "outcome": "inactive"}]}]}
